Screens as filed in PubChem BioAssay.
LYPLA2 inh: blocks human lysophospholipase 2, a PME1 counter-screen; recombinant LYPLA2, FP-Rh probe fluorescence polarization; inhibition, % at 5.9 µM; 0.38% of 320,000 active; AID 2177;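 active = inhibition above the screen-wide mean plus 3 SD, limit set per campaign, cut at about 26% in these data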;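 note: 0% = LYPLA2 with DMSO and 100% = wells lacking LYPLA2 enzyme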
Target sequence (O95372 whole entry, looked up): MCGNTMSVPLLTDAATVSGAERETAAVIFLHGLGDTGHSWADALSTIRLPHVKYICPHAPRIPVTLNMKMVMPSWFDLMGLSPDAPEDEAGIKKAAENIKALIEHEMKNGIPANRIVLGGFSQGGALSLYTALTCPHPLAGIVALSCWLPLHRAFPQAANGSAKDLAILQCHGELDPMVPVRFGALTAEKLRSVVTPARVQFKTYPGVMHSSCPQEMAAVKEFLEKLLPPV
PAFAH2 FP inh: inhibitors of human PAFAH2; Q99487; recombinant PAFAH2, FP-rhodamine activity probe, fluorescence polarization; inhibition, % at 3.39 µM; 0.99% of 340,000 active; AID 492956;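 active = inhibition above the mean over all tested compounds plus 3 SD, cut at about 30% in these data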;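 note: inhibitors block probe labeling of enzyme so polarization drops; 0% = enzyme with DMSO and 100% = wells lacking PAFAH2 protein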
PAFAH1B3 inh: PAFAH1B3 (human) inhibition | Q15102 | recombinant PAFAH1B3, FP-rhodamine probe, fluorescence polarization | inhibition, % at 3.39 µM | 0.28% of 340,000 active | AID 492972;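 active = inhibition above the screen-wide average of all tested compounds plus 3 SD, cut at about 25% in these data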;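 note: 0% = enzyme with DMSO only and 100% = wells lacking PAFAH1B3 protein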
Target sequence (Q15102 whole entry, looked up): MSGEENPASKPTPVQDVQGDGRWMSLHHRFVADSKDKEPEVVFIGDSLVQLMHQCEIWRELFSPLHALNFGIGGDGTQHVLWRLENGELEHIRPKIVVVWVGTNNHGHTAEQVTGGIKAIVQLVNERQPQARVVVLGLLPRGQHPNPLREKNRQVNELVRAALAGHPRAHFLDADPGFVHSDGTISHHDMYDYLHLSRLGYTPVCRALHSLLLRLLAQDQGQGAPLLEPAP
LYPLA1 counter: blocks human lysophospholipase 1, a PME1 counter-screen; recombinant LYPLA1, FP-Rh probe fluorescence polarization; inhibition, % at 5.9 µM; O75608; 0.16% of 320,000 active;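 active = inhibition above the mean of all tested compounds plus 3 SD, set per campaign, cut at about 14% in these data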;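 note: inhibitors block serine hydrolase probe labeling of LYPLA1 so polarization falls; 0% = enzyme with DMSO and 100% = wells lacking LYPLA1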
Target sequence (O75608 whole entry, looked up): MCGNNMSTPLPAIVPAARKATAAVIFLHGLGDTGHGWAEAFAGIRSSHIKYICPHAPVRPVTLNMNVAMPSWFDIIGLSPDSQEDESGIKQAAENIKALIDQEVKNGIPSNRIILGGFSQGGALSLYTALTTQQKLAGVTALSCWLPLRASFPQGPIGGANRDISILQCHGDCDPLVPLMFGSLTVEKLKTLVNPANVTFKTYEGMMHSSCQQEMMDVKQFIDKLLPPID
PAFAH1B2 FP inh: blocks human PAF acetylhydrolase 1b catalytic subunit 2; P68402; recombinant PAFAH1B2, FP-rhodamine activity probe, fluorescence polarization; inhibition, % at 3.39 µM; 1.2% of 340,000 active; AID 492953;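 active = inhibition above the mean of all tested compounds plus 3 SD, cut at about 24% in these data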;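 note: 0% = enzyme with DMSO and 100% = wells lacking PAFAH1B2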
pPAFAH inh: pPAFAH (human) enzyme inhibition. Q13093. recombinant pPAFAH, FP-rhodamine probe fluorescence polarization. inhibition, % at 3.39 µM. 1.5% of 330,000 active;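 active = inhibition above the mean inhibition across the screen plus 3 SD, cut at about 25% in these data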;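 note: inhibitors block binding of the rhodamine activity-based probe so polarization drops; 0% = enzyme with DMSO and 100% = wells lacking pPAFAH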
PAFAH2 FP conf: PAFAH2 (human) inhibition, confirmed. recombinant PAFAH2, FP-rhodamine activity probe, fluorescence polarization. inhibition, % at 3.39 µM. 65% of 2,300 active. shares compounds with PAFAH2 FP inh. AID 493030;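 active = mean inhibition over three repeats above a set limit taken from the earlier primary screen, cut at about 30% in these data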;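 note: inhibitor blocks binding of rhodamine activity probe so polarization falls; 0% = enzyme with DMSO and 100% = wells lacking PAFAH2 protein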
Starred values were filed as active, the others as inactive. This is a sample that favours compounds with a hit; in the whole collection about 2.9% have one here.

Cc1ccc(S(=O)(=O)N2CCN(C(=O)/C=C/c3ccco3)CC2)cc1 was read as LYPLA2 inh -4, PAFAH2 FP inh 7, PAFAH1B3 inh -11, LYPLA1 counter 2, PAFAH1B2 FP inh 5 and pPAFAH inh 6.
Clc1ccc(-c2nnc(C3CC3)o2)cc1 was read as LYPLA2 inh 10, PAFAH2 FP inh -7, PAFAH1B3 inh -5, LYPLA1 counter 5, PAFAH1B2 FP inh 4 and pPAFAH inh 1.
Screening Cc1ccc(F)cc1N=Cc1c(O)c2ccccc2oc1=O returned LYPLA2 inh -4, PAFAH2 FP inh 1, PAFAH1B3 inh -5, LYPLA1 counter 1, PAFAH1B2 FP inh 0 and pPAFAH inh 8.
For COc1cc2c(cc1OC)-c1cc(OCc3cccnc3)nc(=O)n1CC2 the results were PAFAH2 FP inh 61*, PAFAH1B3 inh -7, PAFAH1B2 FP inh 1 and PAFAH2 FP conf 54*.
`CCOC(=O)COn1c(=O)c(-c2ccc(F)cc2)[n+]([O-])c2ccccc21` gave PAFAH2 FP inh -10, PAFAH1B3 inh 2 and PAFAH1B2 FP inh -5.
Cc1ccc(C(=O)OCC(=O)Nc2ccc3c(c2)OCCO3)cc1C was read as PAFAH2 FP inh 58*, PAFAH1B3 inh -2, PAFAH1B2 FP inh 0 and PAFAH2 FP conf 52*.
Screening Cc1cccc(C(=O)NCC(=O)OCC(=O)NC2CCCCC2)c1 returned PAFAH2 FP inh 57*, PAFAH1B3 inh 5, PAFAH1B2 FP inh 2, pPAFAH inh 5 and PAFAH2 FP conf 41*.
c1ccc(-c2csc3ncnc(NCCN4CCOCC4)c23)cc1 was read as LYPLA2 inh 3, PAFAH2 FP inh 2, PAFAH1B3 inh -8, LYPLA1 counter 3, PAFAH1B2 FP inh 4 and pPAFAH inh 5.
Screening O=C(COC(=O)C12CC3CC(CC(O)(C3)C1)C2)Nc1ccc(OC(F)F)cc1 returned PAFAH2 FP inh 45*, PAFAH1B3 inh 10, PAFAH1B2 FP inh 4 and PAFAH2 FP conf 29.
For CC(=O)Nc1sc(N)nc1-c1ccccc1 the results were LYPLA2 inh -2, PAFAH2 FP inh 0, PAFAH1B3 inh -7, LYPLA1 counter 1, PAFAH1B2 FP inh -4 and pPAFAH inh 2.
C=CCNC(=O)c1c(C(F)(F)F)nn(C)c1Cl was read as LYPLA2 inh 2, PAFAH2 FP inh 2, PAFAH1B3 inh 1, LYPLA1 counter 6, PAFAH1B2 FP inh -1 and pPAFAH inh 2.
Screening Nc1nc(NC(=O)c2cccnc2)nn1-c1ccccc1 returned LYPLA2 inh -1, PAFAH2 FP inh 1, PAFAH1B3 inh 0, LYPLA1 counter -1, PAFAH1B2 FP inh 4 and pPAFAH inh 0.
N#Cc1cccnc1N1CCN(C(=O)c2cccc3c2C(=O)c2ccc(-c4ccc(F)cc4OCc4ccccc4)cc2S3(=O)=O)CC1 was read as PAFAH2 FP inh -4, PAFAH1B3 inh 4, PAFAH1B2 FP inh 9 and pPAFAH inh 24.
For CCOc1ccc(NC(=O)c2ccccc2NC(=O)c2cccnc2)cc1 the results were LYPLA2 inh -1, PAFAH2 FP inh 3, PAFAH1B3 inh 9, LYPLA1 counter -2, PAFAH1B2 FP inh 2 and pPAFAH inh -1.
For CC(=O)OCC1=C(C(=O)O)N2C(=O)[C@@H](NC(=O)Cc3cccs3)[C@H]2SC1 the results were LYPLA2 inh -2, PAFAH2 FP inh 39*, PAFAH1B3 inh 5, LYPLA1 counter -2, PAFAH1B2 FP inh 5, pPAFAH inh 16 and PAFAH2 FP conf 24.
For NC(=O)CC[C@H](NC(=O)c1ccc(Cl)cc1)C(=O)NNC(=O)COc1cccc(Br)c1 the results were PAFAH2 FP inh 5, PAFAH1B3 inh -1, PAFAH1B2 FP inh 5 and pPAFAH inh -1.
Screening Cc1cc(NC(=O)COC(=O)C2CC(=O)N(c3ccc(Br)cc3)C2)no1 (stereo unspecified) returned LYPLA2 inh 2, PAFAH2 FP inh -5, PAFAH1B3 inh 7, LYPLA1 counter 1, PAFAH1B2 FP inh 0 and pPAFAH inh 9.
`CC(C)NC(=O)COC(=O)c1cccc(NS(=O)(=O)/C=C/c2ccccc2)c1` gave LYPLA2 inh 5, PAFAH2 FP inh 37*, PAFAH1B3 inh -5, LYPLA1 counter 0, PAFAH1B2 FP inh 4, pPAFAH inh 15 and PAFAH2 FP conf 18.
`COCCOC(=O)c1c(C)n(C)c2ccc(OC(=O)C3CC3)cc12` gave LYPLA2 inh -2, PAFAH2 FP inh 39*, PAFAH1B3 inh -3, LYPLA1 counter 0, PAFAH1B2 FP inh 1, pPAFAH inh 20 and PAFAH2 FP conf 26.
For Cc1cc(C)nc(N/N=C/c2ccccc2OCC(=O)O)n1 the results were LYPLA2 inh 11, PAFAH2 FP inh 8, PAFAH1B3 inh 8, LYPLA1 counter 4, PAFAH1B2 FP inh 4 and pPAFAH inh 5.
Screening COC(=O)Nc1nc(-c2ccccc2)c(C(=O)c2ccccc2)s1 returned LYPLA2 inh 3, PAFAH2 FP inh 53*, PAFAH1B3 inh -3, LYPLA1 counter 0, PAFAH1B2 FP inh 17, pPAFAH inh 0 and PAFAH2 FP conf 50*.
For O=C(NCC(c1cccs1)N1CCOCC1)c1ccccc1NS(=O)(=O)c1ccc(Cl)c([N+](=O)[O-])c1 (stereo unspecified) the results were LYPLA2 inh -11, PAFAH2 FP inh 43*, PAFAH1B3 inh 13, LYPLA1 counter -2, PAFAH1B2 FP inh 17, pPAFAH inh -3 and PAFAH2 FP conf 81*.
For O=C(COC(=O)c1ccco1)NCc1cccs1 the results were LYPLA2 inh 4, PAFAH2 FP inh 34*, PAFAH1B3 inh 3, LYPLA1 counter 3, PAFAH1B2 FP inh 2, pPAFAH inh -6 and PAFAH2 FP conf 20.
COc1cccc(CC(=O)Nc2cc(S(=O)(=O)N3CCOCC3)ccc2OC)c1 was read as PAFAH2 FP inh 39*, PAFAH1B3 inh 4, PAFAH1B2 FP inh 3 and PAFAH2 FP conf 29.
Screening COc1ccc(NC(=O)/C(Cl)=C(/Cl)S(=O)(=O)Cc2ccccc2)cn1 returned PAFAH2 FP inh 41*, PAFAH1B3 inh 0, PAFAH1B2 FP inh 8 and PAFAH2 FP conf 19.
`CC1=C(C(=O)OC(C)C)C(c2cccs2)C(C(=O)OC(C)C)=C(C)N1` gave LYPLA2 inh 5, PAFAH2 FP inh 1, PAFAH1B3 inh -2, LYPLA1 counter 0, PAFAH1B2 FP inh 1 and pPAFAH inh 2.
O=C(CNC(=S)N(CCCN1CCOCC1)Cc1cccs1)NCc1ccccc1Cl was read as LYPLA2 inh 1, PAFAH2 FP inh 47*, PAFAH1B3 inh 6, LYPLA1 counter -2, PAFAH1B2 FP inh -1, pPAFAH inh 5 and PAFAH2 FP conf 31*.
